Inconclusive results are not listed. Calls of active or inactive are those of the source. The calls were made as follows: active = hit-call score of the fitted dose curve at least 0.9, where 1 is the maximum; inconclusive = response in the unintended direction; inactive = score below 0.9.
These compounds were tested on guinea pig Muscarinic, Peripheral (Mperiperal) Receptor, Non-selective Binding, gene 100379235 (assay: NVS_GPCR_gMPeripheral_NonSelective: NovaScreen (NVS) G Protein-Coupled Receptor Assay for guinea pig Muscarinic, Peripheral (Mperiperal) Receptor, Non-selective Binding (AID 2283250)).
Description: NVS_GPCR_gMPeripheral_NonSelective is a biochemical, single-readout assay that uses extracted gene-proteins from Guinea pig bladder membranes in a tissue-based cell-free assay. Measurements were taken 1 hour after chemical dosing in a 48-well plate.NVS_GPCR_gMPeripheral_NonSelective is one of one assay component(s) measured or calculated from the NVS_GPCR_gMPeripheral_NonSelective assay. It is designed to make measurements of radioligand binding, a form of binding reporter, as detected with scintillation counting signals by Filter-based radiodetection technology.Data from the assay component NVS_GPCR_gMPeripheral_NonSelective was analyzed into 1 assay endpoint. This assay endpoint, NVS_GPCR_gMPeripheral_NonSelective, was analyzed in the positive analysis fitting direction relative to DMSO as the negative control and baseline of activity. Using a type of binding reporter, loss-of-signal activity can be used to understand changes in the binding as they relate to the gene Chrm3. Furthermore, this assay endpoint can be referred to as a primary readout, because the performed assay has only produced 1 assay endpoint. To generalize the intended target to other relatable targets, this assay endpoint is annotated to the gpcr intended target family, where the subfamily is rhodopsin-like receptor.
Binding assays used specific radioligands (tritiated, iodinated) with non-radioactive competitive displacement ligands in agonist or antagonist protocols (as indicated) and various reference compounds and inhibitors to titrate specific binding to receptors and transporters. Most enzyme assays (CYPs, kinases, phosphatases, proteases, HDACs) used recombinant protein and specific substrates (fluorescence mostly, some colorimetric and radioactive) and inhibitors, followed by a biochemical separation of substrate and product. All assays for the biochemical HTS were initially run in duplicate at a single concentration (10 uM for CYP450 assays and 25 uM for all others). Assay-chemical combinations meeting a pre-defined threshold (e.g., 30% inhibition and other criteria defined below) were then run in singleton concentration-response format with maximum concentration of 20 uM for CYPs and 50 uM for all others. Each assay was run with positive and negative controls, and concurrent controls on every plate. The follow-up (secondary) screen tested active chemical-pairs in concentration series, as well as a few additional assays not tested in the primary screen, some selected negative inactives, and several cases re-run in the concentration series for confirmatory purposes.

Compound	AC50	outcome
CCOC(=O)O[C@H](C)OC(=O)c1ccc2c(c1)cc(C(=O)NC1CCN(C(C)C)CC1)n2Cc1cc(-c2ccc(Cl)s2)on1	16.6 µM (active)	
Cc1occc1C(=O)Nc1ccc(C(=O)N2CCC(F)(F)/C(=C\C(=O)N3CCC(N4CCCCC4)CC3)c3ccccc32)cc1	5.65 µM (active)	
Cc1cc2c(cc1C(F)(F)F)N(C(=O)Nc1ccc(Oc3cccnc3C)nc1)CC2		inactive
c1ccc(C[n+]2cccc3ccccc32)cc1	8.25 µM (active)	
NCc1cccc(C2CCN(C(=O)c3ccc(C#Cc4ccccc4F)o3)CC2)c1	9.09 µM (active)	
Clc1cc(Cl)c2c(c1)N=C1CCCCCN1C2	6.74 µM (active)	
CCN(CC)C(=O)c1cc(S(=O)(=O)Cc2ccccc2)c(N2CCC(c3ccccc3)CC2)cc1N(CC)CCN(C)C	12 µM (active)	
CN(C)c1ccc(C(=C2C=CC(=[N+](C)C)C=C2)c2ccc(N(C)C)cc2)cc1	5.05 µM (active)	
COc1cc(C(=O)NC2CCN(C)CC2)ccc1Nc1ncc2c(n1)N(C1CCCC1)CC(F)(F)C(=O)N2C	9.85 µM (active)	
COc1ccc2cc(S(=O)(=O)N[C@H](CC(=O)N[C@H](Cc3ccc(CN4[C@H](C)CCC[C@@H]4C)cc3)C(=O)N(C)C(C)C)c3ccc4c(c3)OCO4)ccc2c1	5.48 µM (active)	
CN(C)C(=O)C1(N2CCCCC2)CCN(CC[C@@]2(c3ccc(Cl)c(Cl)c3)CN(C(=O)c3ccccc3)CCO2)CC1	8.87 µM (active)	
CCCCCCCCCCCC[N+](C)(C)C	4.49 µM (active)	
O=C1c2ccccc2C(=O)N1CCc1noc(-c2ccc(CN3CCCCCC3)s2)n1	4.5 µM (active)	
